Sampled rows, rich in hits. Any-hit rate of the full collection: about 1.2%.
RGS7-Gao = RGS7-Galphao binding modulators, primary screen, biochemical, multiplexed bead flow cytometry; Guanine nucleotide-binding protein G(o) subunit alpha (Homo sapiens), P09471; AID 1439, 2008; actives lie on both sides; 220,000 compounds, 0.35% hits; binding response (% of control), % at 10 µM; in the data active means binding response below about 49% or above about 150%; inconclusive means no clear call, values can overlap the other calls; inactive means in between;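 further: fluorescent Galphao held in activated GDP-AlF4 state binding bead-coupled RGS7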
RGS16-Gao HTS = modulators of RGS16 binding to Galphao, primary screen, biochemical, human proteins, multiplexed bead flow cytometry | Regulator of G-protein signaling 16 (Homo sapiens) + Guanine nucleotide-binding protein … | AID 1441, 2008 | 220,000 compounds, 0.38% hits | binding response (% of control), % at 10 µM | bead-based flow cytometry RGS16-Galphao binding, fluorescence; actives lie on both sides; call rule not given here;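 further: Galphao activated by GDP with aluminum fluoride before binding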
Target sequence (O15492 whole entry, looked up): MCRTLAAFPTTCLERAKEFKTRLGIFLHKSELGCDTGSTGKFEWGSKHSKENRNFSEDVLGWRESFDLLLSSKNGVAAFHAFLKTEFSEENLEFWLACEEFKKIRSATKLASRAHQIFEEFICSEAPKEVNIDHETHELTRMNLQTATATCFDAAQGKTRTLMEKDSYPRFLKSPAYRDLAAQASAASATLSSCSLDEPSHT
Target sequence (P09471 whole entry, looked up): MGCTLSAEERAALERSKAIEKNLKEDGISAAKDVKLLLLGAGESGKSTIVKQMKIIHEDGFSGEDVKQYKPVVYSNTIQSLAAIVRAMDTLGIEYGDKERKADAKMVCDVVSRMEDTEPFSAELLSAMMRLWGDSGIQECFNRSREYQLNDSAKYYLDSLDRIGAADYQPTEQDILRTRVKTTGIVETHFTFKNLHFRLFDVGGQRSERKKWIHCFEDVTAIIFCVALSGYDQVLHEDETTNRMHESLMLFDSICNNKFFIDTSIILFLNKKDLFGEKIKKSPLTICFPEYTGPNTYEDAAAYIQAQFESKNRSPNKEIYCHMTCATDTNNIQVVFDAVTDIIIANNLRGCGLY
RGS4-Gao reg = modulators of RGS4 binding to Galphao, primary screen, biochemical, multiplexed bead flow cytometry. Guanine nucleotide-binding protein G(o) subunit alpha (Homo sapiens), P09471. actives lie on both sides. binding response (% of control), % at 10 µM. 220,000 compounds, 0.33% hits. AID 1415, 2008; in the data active means binding response below about 49% or above about 150%; inactive means in between;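 further: fluorescent Galphao activated with aluminum fluoride binding bead-coupled RGS4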
RGS8-Gao = RGS8-Galphao binding modulators, primary screen, biochemical, multiplexed bead flow cytometry; Guanine nucleotide-binding protein G(o) subunit alpha (Homo sapiens), P09471; actives lie on both sides; response (percent of control binding), % at 10 µM; 220,000 compounds, 0.34% hits; AID 1423, 2008; in the data active means response below about 60% or above about 140%; inactive means in between;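 further: Galphao activated as the GDP aluminium fluoride complex binding bead-coupled RGS8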
GSH bead fluor = compound fluorescence on glutathione beads, profiling panel, artefact control, biophysical, 488/530 nm, flow cytometry; 190,000 compounds, 0.25% hits; GSH beads flow cytometry, compound fluorescence 488/530 nm; stronger effect = higher value; fluorescence (KMESF) at 10 µM; AID 1776, 2009; in the data active means fluorescence above about 89;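 further: glutathione beads carrying GST-tagged Bcl family fusion proteins plus one bare bead set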
Avidin fluor = green autofluorescence of compounds with avidin beads – biophysical, 488/530 nm, flow cytometry, artefact control, profiling panel. compound fluorescence 488/530 nm; stronger effect = higher value. fluorescence (KMESF) at 10 µM. 220,000 compounds, 0.38% hits; in the data active means fluorescence above about 47
Biotin-avidin = disruption of biotin probe capture by avidin, counter-screen for RGS protein interaction modulators, biochemical, flow cytometry, bead-based; shares compounds with RGS16-Gao HTS; streptavidin beads, fluorescein-biotin binding; inhibition, % at 10 µM; 1,700 tested, under 10 active;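 active means inhibition above 50%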;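 further: median green fluorescence of gated singlet beads compared with DMSO control wells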
RGS8-Gao single = RGS8-Galphao binding modulators, confirmation, biochemical, multiplexed bead flow cytometry, single concentration. shares compounds with RGS16-Gao HTS. bead-based flow cytometry RGS8-Galphao binding, fluorescence; actives lie on both sides. binding response (% of control), % at 10 µM. 1,700 compounds, 3% hits. AID 1836, 2009; in the data active means binding response below about 72% or above about 130%; inactive means in between;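 further: Galphao activated as GDP AlF4 complex before binding bead RGS8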
RGS7-Gao single = RGS7-Galphao binding modulators, confirmation, biochemical, multiplexed bead flow cytometry, single concentration | shares compounds with RGS16-Gao HTS | bead-based flow cytometry RGS7-Galphao binding; actives lie on both sides | response (percent of control binding), % at 10 µM | 1,700 compounds, 7.8% hits | AID 1837, 2009; in the data active means response below about 75% or above about 130%; inactive means in between;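 further: fluorescent Galphao activated with GDP and aluminum fluoride binding bead-coupled RGS7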
RGS16-Gao single = modulators of RGS16-Galphao protein binding, confirmation, biochemical, single concentration, multiplexed bead flow cytometry; shares compounds with RGS16-Gao HTS; bead-based flow cytometry; actives lie on both sides; response (% of control binding), % at 10 µM; 1,700 compounds, 4% hits; AID 1838, 2009; in the data active means response below about 74% or above about 130%; inactive means in between;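 further: Galphao activated as the GDP aluminium fluoride complex binding bead-coupled RGS16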
RGS4-Gao confirm = modulators of RGS4-Galphao protein binding, confirmation, biochemical, single concentration, multiplexed bead flow cytometry. shares compounds with RGS16-Gao HTS. actives lie on both sides. binding response (% of control), % at 10 µM. 1,700 compounds, 4% hits. AID 1840, 2009; in the data active means binding response below about 74% or above about 130%; inactive means in between
RGS19-Gao conf = regulators of RGS19-Galphao binding, confirmation, biochemical, single point, multiplexed bead flow cytometry; response (percent of control binding), % at 10 µM; shares compounds with RGS16-Gao HTS; bead-based flow cytometry RGS19-Galphao binding; actives lie on both sides; 1,700 compounds, 5% hits; AID 1841, 2009; in the data active means response below about 50% or above about 160%; inactive means in between
Numbers stand for hits; ! = repeats disagree; [ ] = another dose, or the depositor's remark.

How did CCCC(=O)c1ccc(CP(=O)(OCC)OCC)o1 do in these assays?
RGS7-Gao: inconclusive; RGS16-Gao HTS: inactive; RGS4-Gao reg: inactive; RGS8-Gao: inactive; Avidin fluor: inactive

What do the screens show for `COC(=O)C1=CCCN(C)C1`?
RGS7-Gao: 5.1; RGS16-Gao HTS: 13; RGS4-Gao reg: 16; RGS8-Gao: 21; GSH bead fluor: inactive; Avidin fluor: inactive; Biotin-avidin: inactive; RGS8-Gao single: inactive; RGS7-Gao single: inactive; RGS16-Gao single: inactive; RGS4-Gao confirm: inactive; RGS19-Gao conf: inactive

How did Clc1cc(Cl)cc(NC2=NCCS2)c1 do in these assays?
RGS7-Gao: inconclusive; RGS16-Gao HTS: -16.7; RGS4-Gao reg: -28.9; RGS8-Gao: 16.9; Avidin fluor: inactive; Biotin-avidin: inactive; RGS8-Gao single: inactive; RGS7-Gao single: inactive; RGS16-Gao single: inactive; RGS4-Gao confirm: inactive; RGS19-Gao conf: inactive

How did COc1ccc(C(O)P(=O)(OC(C)C)OC(C)C)cc1 (configuration not stated) do in these assays?
RGS7-Gao: inconclusive; RGS16-Gao HTS: inactive; RGS4-Gao reg: inactive; RGS8-Gao: inactive; Avidin fluor: inactive

What do the screens show for `Cc1ccc(C(=O)N[C@@H](C)CN2C3=NC[C@@H](Cc4ccccc4)N3C[C@H]2Cc2ccc(O)cc2)cc1Br`?
RGS7-Gao: 5.7; RGS16-Gao HTS: 9.1; RGS4-Gao reg: 16.6; RGS8-Gao: 18.1; GSH bead fluor: inactive; Avidin fluor: inactive; Biotin-avidin: inactive; RGS8-Gao single: inactive; RGS7-Gao single: inactive; RGS16-Gao single: inactive; RGS4-Gao confirm: inactive; RGS19-Gao conf: inactive

Results for O=C1C2C3CCC(O3)C2C(=O)N1CCO (configuration not stated) ?
RGS7-Gao: inconclusive; RGS16-Gao HTS: inactive; RGS4-Gao reg: inactive; RGS8-Gao: inactive

How did Cc1ncc(CN2CCCC(C(=O)c3sccc3C)C2)s1 (configuration not stated) do in these assays?
RGS7-Gao: inactive; RGS16-Gao HTS: inactive; RGS4-Gao reg: inactive; RGS8-Gao: inactive; GSH bead fluor: inactive; Avidin fluor: inactive
